Holding throughout (assay): NCI-60 one-dose screen, 48 h (100 = growth as untreated, 0 = no growth, -100 = all killed)
Common to all, as to conditions: 10 µM

Experiment [1] relates to NCI-H23 lung.
Experiment [2] relates to NCI-H226 lung.
Experiment [3] concerns NCI-H322M lung.
Experiment [4] has as its system HOP-62 NSCLC.
Experiment [5] relates to NCI-H460 lung.
Experiment [6] deals with HOP-92 NSCLC.
The test system of experiment [7] is NCI-H522 lung.
Experiment [8] has as its system A549/ATCC NSCLC.
The test system of experiment [9] is 786-0 renal.
Experiment [10] deals with COLO 205 colon.
Experiment [11] relates to DU-145 prostate.
Experiment [12] has as its system K-562 leukemia.
Experiment [13] relates to MALME-3M melanoma.
In experiment [14] the test system is MDA-MB-231 breast.
Experiment [15] relates to RXF 393 renal.
The subject of experiment [16] is SF-268 CNS.
Experiment [17] deals with SF-295 CNS.
Experiment [18] concerns SF-539 CNS.
In experiment [19] the test system is UACC-257 melanoma.
For experiment [20], the system named is M14 melanoma.

Each structure is given as a SMILES string. This is part of a sample that, as a whole, favours compounds with a hit. Of some 83,000 tested, about 20% had one in any assay.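 Plates (96-well) were seeded with cells, treated with compound at one concentration, and incubated for 48 hours before percent growth was determined.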 Values without a mark were called inactive. Activity calls are given as the source filed them. The calls were made as follows: active = growth percent below 10; inactive = the rest.

Take `COC[C@@H](CC(C)C)N=C1N/C(=C\c2ccc3ncsc3c2)C(=O)N1C`: the growth is -17.7% (active) in experiment [1]; 11.4% in experiment [2]; 9.12% (active) in experiment [3]; -9.28% (active) in [4]; 21.2% in experiment [5]; 19.1% in [6]. For the same molecule, the growth in experiment [7] is -29.6% (active); in experiment [8], 15.9%; in [9], 14.9%; in [10], -28.4% (active); in experiment [11] it was 20.9%; in experiment [12] it was 17.7%. Besides, the growth in experiment [13] is 7.51% (active); in [14], 0.748% (active); in experiment [15], -19.2% (active); in [16] it was 19.1%; in experiment [17], 23.2%; in experiment [18], -15.6% (active). Also, the figures for the growth in experiment [19] and in experiment [20] were 6.69% (active) and 38.1%, respectively.

On to `O=C1Nc2cc(-c3ccc(NC(=O)c4cccs4)cc3)ccc2/C1=C/c1ccc[nH]1`, for which the growth in experiment [1] was 66.4%; in [2], 40.4%; in [3] it was 99.3%; in experiment [4] it was 98.3%; in experiment [5] it was 83%; in [6] it was 104%. Also, the growth in experiment [7] was 79.4%; in experiment [8] it was 81.7%; in [9], 98.5%; in experiment [10] it was 99.7%; in [11] it was 32.7%; in experiment [12], 80.8%. In addition, the growth in experiment [13] is 78.2%; in experiment [14] it was 61%; in experiment [15] it was 73.9%; in [16], 73.5%; in experiment [17], 55.1%; in [18] it was 83.9%. For the same molecule, the growth in experiment [19] is 75.2%; in experiment [20], 88.9%.

For the molecule `CC(C)CCSc1nc(NC2CC2)c(C#N)c(-c2ccc(C(C)C)cc2)n1`, the growth in experiment [1] is 101%; in [2], 106%; in experiment [3], 113%; in [4] it was 94.9%; in experiment [5] it was 120%; in experiment [6], 114%. Besides, the growth in experiment [7] was 90.7%; in experiment [8], 106%; in [9], 93.6%; in experiment [10], 126%; in experiment [11], 120%; in experiment [12], 100%. The growth was 108% in experiment [13]; 105% in experiment [14]; 113% in experiment [15]; 121% in experiment [16]; 100% in experiment [17]; 101% in experiment [18]. For the same molecule, the growth in experiment [19] was 103%; in experiment [20], 109%.

In the case of `C=C1CCC2C3(C)COC(c4cccc(F)c4)OC3CCC2(C)C1CC(O)C1=CCOC1=O` (configuration not stated), the growth in [1] is 82.9%; in experiment [2], 73.1%; in experiment [3], 90.4%; in [4] it was 88.7%; in [5], 82.2%; in [6] it was 76.4%. The growth was 23.9% in experiment [7]; 80.3% in experiment [8]; 41.1% in [9]; 60.7% in [10]; 72.8% in experiment [11]; 24.1% in [12]. In addition, the growth in [13] is 90.8%; in experiment [14] it was 67.5%; in [15] it was 57.2%; in [16] it was 106%; in experiment [17], 74.5%; in [18], 84.8%. For the same molecule, the growth in experiment [19] was 72.7%; in [20], 61.1%.

For the molecule `COc1ccc(-c2cc(C(=O)N=Nc3c(O)[nH]c4ccccc34)c3ccccc3n2)cc1`, the growth is -36.4% (active) in [1]; -36% (active) in experiment [2]; 6.23% (active) in experiment [3]; -42.7% (active) in experiment [4]; -70.4% (active) in experiment [5]; -46.5% (active) in experiment [6]. For the same molecule, the growth in experiment [7] is 24.3%; in experiment [8], -37.4% (active); in experiment [9], -40.9% (active); in experiment [10], -5.77% (active); in [11], -92.8% (active); in experiment [12] it was 25.7%. The growth in experiment [13] is -54.6% (active); in [14], -58.8% (active); in [16], -0.0948% (active); in experiment [17] it was 4.82% (active); in [18], -76% (active); in [19], 47.8%. In [20], the growth was 11.1%.

As for `CCCCSc1nc(Nc2ccc(/C(C)=N/NC(N)=S)cc2)c(C#N)c(-c2ccc(OC)cc2)n1`, the growth in experiment [1] is 31.4%; in [2], -6.28% (active); in experiment [3], 74.8%; in experiment [4], 54.4%; in [5], 46.5%; in experiment [6], -4.59% (active). Besides, the growth in [7] was 85.7%; in experiment [8], 47.4%; in [9], -71.5% (active); in experiment [10] it was 125%; in experiment [11] it was 61.5%; in experiment [12], 78.2%. For the same molecule, the growth in experiment [13] was -39.6% (active); in [14], -11.4% (active); in experiment [16] it was 56.6%; in experiment [17], 69.7%; in experiment [18], -55.4% (active); in [19], 74.9%. Moreover, the growth in experiment [20] was 39.3%.

As for `O=C1Nc2ccc(Cl)cc2/C1=C/c1ccc(OCc2ccccn2)cc1`, the growth in experiment [1] was 62.2%; in experiment [2], 1.26% (active); in experiment [3], 64.2%; in experiment [4] it was 45.6%; in experiment [5] it was 16%; in experiment [6] it was 72.1%. Further, the growth is 66% in experiment [7]; 64.4% in [8]; 25.7% in [9]; 89.1% in experiment [10]; 87.8% in experiment [11]; 51% in experiment [12]. Further, the growth in experiment [13] is 38.5%; in experiment [14], 21.7%; in experiment [16] it was 79.3%; in experiment [17], 84.5%; in experiment [18], 73.5%; in experiment [19], 118%. In [20], the growth is 89.9%.

For the origin of these results see PubChem BioAssay (NCI).
